# Data taken from PubChem BioAssay AID2071 (Sanford-Burnham Center for Chemical Genomics, 2009).
# About 1,700 (0.61%) of roughly 280,000 compounds were called active. No stated cut-off is given here; in the data, active means inhibition mostly above about 24% (no sharp cut-off); inactive means mostly below about 32%. For the sample, actives were picked, then their nearest neighbours and some compounds at random.
# Test: NALP1 inflammasome inhibitors in reconstituted yeast, colorimetric, S. cerevisiae, triplicate retest (AID 2071)
# Conditions: S. cerevisiae NALP1/ASC/caspase-1 growth, X-gal OD620, 72 h, stronger effect = higher value
smiles,measurement,setting,value
Cc1ccc(/C=N/NC(=O)c2cc3ccccc3cc2O)o1,inhibition,at 10 µM unless noted,-11.5% (inactive)
CC(=O)N(C)c1ccc(NC(=O)Nc2cccc3ccccc23)cc1,inhibition,at 10 µM unless noted,15.8% (inactive)
CCOc1cc(/C=C/c2nc3ccccc3c(=O)[nH]2)cc(Br)c1OC,inhibition,at 10 µM unless noted,8.1% (inactive)
COc1ccc2oc(=O)c(C(=O)N3CCN(c4ccccc4F)CC3)cc2c1,inhibition,at 10 µM unless noted,0.6% (inactive)
O=C(c1ccc(CN2CCOCC2)cc1)N1CCN(c2ccccc2F)CC1,inhibition,at 10 µM unless noted,6.8% (inactive)
O=C(c1cccc2ccccc12)N1CCN(c2ccccc2F)CC1,inhibition,at 10 µM unless noted,41.1% (active)
COc1ccccc1CNC(=O)[C@@H]1CCCN1C(=O)[C@@H]1Cc2ccccc2CN1C(=O)OC(C)(C)C,inhibition,at 10 µM unless noted,-18.4% (inactive)
COc1ccc(NC(=O)CNC(=O)Cc2ccccc2)cc1OC,inhibition,at 10 µM unless noted,-89.6% (inactive)
COc1ccc(NS(=O)(=O)c2ccc(NC(C)=O)cc2)cc1OC,inhibition,at 10 µM unless noted,26.3% (inactive)
COc1ccc(NC(=S)SC)cc1OC,inhibition,at 10 µM,73.8% (active)
same,inhibition,"triplicate retest, at 20 µM",94.6%
Cc1cc(NC(=O)CCN2CCN(Cc3ccccc3)CC2)ccc1Br,inhibition,at 10 µM unless noted,16.7% (inactive)
CN(CCO)c1ccc(/C=N/Nc2nncc3ccccc23)cc1,inhibition,at 10 µM unless noted,3.8% (inactive)
O=C(C(NS(=O)(=O)c1cccc2nsnc12)c1ccccc1)N1CCN(c2ccccn2)CC1 (stereo not drawn),inhibition,at 10 µM unless noted,8.1% (inactive)
O=C(O)C(NS(=O)(=O)c1cccc2nsnc12)c1ccccc1 (stereo not drawn),inhibition,at 10 µM unless noted,15.5% (inactive)
O=C(C(NS(=O)(=O)c1cccc2nsnc12)c1ccccc1)N1CCN(c2ccccc2)CC1 (stereo not drawn),inhibition,at 10 µM unless noted,34.4% (active)
CCOc1ccc(CN2CCN(CCCc3ccccc3)C(CCO)C2)cc1 (stereo not drawn),inhibition,at 10 µM unless noted,28.9% (inactive)
CCn1ccnc1CN(C)C(=O)c1cc(COc2ccc(Cl)cc2OC)on1,inhibition,at 10 µM unless noted,-9.7% (inactive)
CC(C)(C)c1ccc(/C=C/C(=O)NCCCn2ccnc2)cc1,inhibition,at 10 µM unless noted,1.5% (inactive)
CCOc1ccccc1-c1nc(CN2CCC(C(=O)N3CCOCC3)CC2)c(C)o1,inhibition,at 10 µM unless noted,29% (active)
CCOc1ccccc1-c1cc(C(=O)N2CCOCC2)c2ccccc2n1,inhibition,at 10 µM unless noted,0.7% (inactive)
COc1ccc(F)c(-c2nc(CN3CCC(c4ccccc4)CC3)c(C)o2)c1,inhibition,at 10 µM unless noted,13.2% (inactive)
CCOc1ccc(CN2CCNC(=O)C2CC(=O)NCCCC2CCCC2)cc1 (stereo not drawn),inhibition,at 10 µM unless noted,1% (inactive)
C/C(=N\NC(=O)c1cc(-c2ccc(O)cc2)nc2ccccc12)c1cccnc1,inhibition,at 10 µM unless noted,-2.6% (inactive)
CCOC(=O)CSc1nc2ccc(C)cc2n2cnnc12,inhibition,at 10 µM unless noted,10.4% (inactive)
COc1ccc(-n2c(SCC(=O)Nc3sc4c(c3C#N)CCCC4)nnc2-c2ccc(O)cc2)cc1,inhibition,at 10 µM unless noted,40.9% (active)
CCCc1cc(=O)[nH]c(SCC(=O)Nc2sc3c(c2C#N)CCCC3)n1,inhibition,at 10 µM unless noted,9.4% (inactive)
N#Cc1c(NC(=O)CSc2nc3ccccc3c(=O)n2Cc2ccco2)sc2c1CCCC2,inhibition,at 10 µM unless noted,20.7% (inactive)
COc1ccc(C(=O)NCC(=O)N/N=C/c2cccnc2)cc1,inhibition,at 10 µM unless noted,-23.5% (inactive)
CC(C)[C@@H]1COC(c2cccc(C3=N[C@H](C(C)C)CO3)c2)=N1,inhibition,at 10 µM unless noted,10.4% (inactive)
COc1ccc(OCc2cn3c(C)cc(C)nc3n2)cc1,inhibition,at 10 µM unless noted,22.5% (inactive)
COc1ccc(C(C[N+](=O)[O-])n2nc(C)cc2C)cc1 (stereo not drawn),inhibition,at 10 µM unless noted,103% (active)
COc1ccc(C(=O)CSc2nc(C)cc(C)n2)cc1[N+](=O)[O-],inhibition,at 10 µM unless noted,-10% (inactive)
CN(Cc1cnccn1)C(=O)c1cc(COc2cccc(C(F)(F)F)c2)on1,inhibition,at 10 µM unless noted,-7.1% (inactive)
S=C(Nc1cccc(Cl)c1)Nc1ccc2c(c1)OCCO2,inhibition,at 10 µM unless noted,2% (inactive)
Cc1ccc(NC(=O)CN2CCc3ccccc3C2)cc1,inhibition,at 10 µM unless noted,-0.6% (inactive)
Cc1cccc(C)c1NC(=O)c1ccc(CN2CCc3ccccc3C2)cc1,inhibition,at 10 µM unless noted,29.1% (active)
CN(c1cccc(NC(=O)c2ccc(CN3CCc4ccccc4C3)cc2)c1)S(C)(=O)=O,inhibition,at 10 µM unless noted,-14.2% (inactive)
CCOC(=O)c1ccc(NC(=O)c2cccnc2)cc1,inhibition,at 10 µM unless noted,16.3% (inactive)
S=C(Nc1ccc(Cl)cc1Cl)N1CCCC1,inhibition,at 10 µM unless noted,11% (inactive)
O=C(CCCNS(=O)(=O)c1cccc2nsnc12)NCCN1CCN(c2ccccc2F)CC1,inhibition,at 10 µM unless noted,8.8% (inactive)
O=C(CCS(=O)(=O)c1cccc2nsnc12)N1CCN(c2ccccc2F)CC1,inhibition,at 10 µM unless noted,42.9% (active)
CCC(=O)N1CCc2cc(S(=O)(=O)CCC(=O)N3CCN(c4ccccc4F)CC3)ccc21,inhibition,at 10 µM unless noted,32% (inactive)
CN(C(=O)c1cc2c(=O)n3ccccc3nc2s1)C1CCCCC1,inhibition,at 10 µM unless noted,4.6% (inactive)
CC(=O)NCCNC(=O)c1cc(-c2cccc3ccccc23)nc2ccccc12,inhibition,at 10 µM unless noted,0.4% (inactive)
C=CCOc1cccc(C2C(C(=O)c3ccc(C)o3)=C(O)C(=O)N2CCCn2ccnc2)c1 (stereo not drawn),inhibition,at 10 µM unless noted,13.4% (inactive)
O=C(CNC(=O)c1ccc(F)cc1)c1ccccc1,inhibition,at 10 µM unless noted,3.2% (inactive)
O=C(C1CC(=O)N(C2CCCCC2)C1)N1CCN(c2ccccc2)CC1 (stereo not drawn),inhibition,at 10 µM unless noted,4.2% (inactive)
O=C(C1CCC(=O)N(C2CC2)C1)N1CCN(c2ccc(Cl)cc2)CC1 (stereo not drawn),inhibition,at 10 µM unless noted,26.5% (active)
O=C(NCc1cccc(Cl)c1)C1CCC(=O)N(C2CC2)C1 (stereo not drawn),inhibition,at 10 µM unless noted,15.1% (inactive)
O=C(NCc1ccccc1)C(=O)NCC1OCCN1S(=O)(=O)c1ccc(Br)cc1 (stereo not drawn),inhibition,at 10 µM unless noted,8% (inactive)
CN(C)c1nc(Nc2ccc(Cl)c(Cl)c2)nc(N(C)C)n1,inhibition,at 10 µM unless noted,14.2% (inactive)
OCCNc1nc(Nc2ccc(Cl)c(Cl)c2)nc2ccccc12,inhibition,at 10 µM unless noted,31.9% (active)
Nc1nc(Nc2ccccc2)nc(NCCO)c1[N+](=O)[O-],inhibition,at 10 µM unless noted,2.9% (inactive)
O=S(=O)(NC1CC2CCC1C2)c1ccc(Cl)cc1 (stereo not drawn),inhibition,at 10 µM unless noted,-6% (inactive)
Cc1ccc2c(C)c(C(=O)N3CCN(c4ccncc4)CC3)oc2c1C,inhibition,at 10 µM unless noted,12.6% (inactive)
COc1cc(CN2CCCC(C(=O)c3ccc(SC)cc3)C2)cc(Cl)c1O (stereo not drawn),inhibition,at 10 µM unless noted,19.3% (inactive)
COc1ccc(S(=O)(=O)N2CCN(C)CC2)c(C)c1,inhibition,at 10 µM unless noted,26.4% (inactive)
COc1ccc(C)cc1Nc1n[n+](-c2ccccc2)c(-c2cccc(Cl)c2Cl)s1,inhibition,at 10 µM unless noted,19.6% (inactive)
CCOC(=O)/C(C#N)=C/c1ccc(N2CCCCC2)cc1,inhibition,at 10 µM unless noted,6.6% (inactive)
Cc1ccccc1C(=O)Nc1ccc(N2CCCCCC2)cc1,inhibition,at 10 µM unless noted,1.4% (inactive)
O=C1C=CC(=O)N1c1ccc(N2CCCCC2)cc1,inhibition,at 10 µM,45.6% (active)
same,inhibition,"triplicate retest, at 20 µM",114%
CCCn1nc2cc(C(=O)NCc3ccccc3)ccc2c1OCC,inhibition,at 10 µM unless noted,34.5% (active)
CCOc1c2ccc(C(=O)NCc3ccc4c(c3)OCO4)cc2nn1C,inhibition,at 10 µM unless noted,30.5% (inactive)
CCOc1c2ccc(C(=O)NCc3ccc(OC(F)(F)F)cc3)cc2nn1C,inhibition,at 10 µM unless noted,14.9% (inactive)
CCc1noc(C)c1C(=O)N1CCCC(N2CCN(c3ccc(F)cc3)CC2)C1 (stereo not drawn),inhibition,at 10 µM unless noted,15% (inactive)
CCOc1ccc(-n2c(SCC(N)=O)nnc2-c2ccco2)cc1,inhibition,at 10 µM unless noted,7.9% (inactive)
Oc1c(Cl)cc(Cl)c(Cl)c1Cc1c(O)c(Cl)cc(Cl)c1Cl,inhibition,at 10 µM,121% (active)
same,inhibition,"triplicate retest, at 20 µM",100%
Cc1cc(S(=O)(=O)NCC(C)C)ccc1OCC(=O)NC1CC1,inhibition,at 10 µM unless noted,13.3% (inactive)
Cn1c(=O)oc2cc(S(=O)(=O)N3CCC(C(=O)Nc4ccc(OC(F)(F)F)cc4)CC3)ccc21,inhibition,at 10 µM unless noted,22.5% (active)
Cc1ccc2nc(NC(=O)C3CCN(S(=O)(=O)c4ccc5c(c4)oc(=O)n5C)CC3)sc2c1,inhibition,at 10 µM unless noted,0.1% (inactive)
COc1ccc(NC(=O)C2CCN(S(=O)(=O)c3ccc4[nH]c(=O)oc4c3)CC2)c(OC)c1,inhibition,at 10 µM unless noted,-45% (inactive)
COCCCNC(=S)N(CCN(C)C)Cc1cc2cc3c(cc2[nH]c1=O)OCCO3,inhibition,at 10 µM unless noted,8.7% (inactive)
COc1ccc(C(=O)Nc2ccnn2C2CCN(Cc3ccncc3)CC2)cc1,inhibition,at 10 µM unless noted,14.9% (inactive)
COc1cc(C(=O)NC2CCN(Cc3ccccc3)CC2)cc(Cl)c1OC(C)C,inhibition,at 10 µM unless noted,19.9% (inactive)
COc1cc2[nH]c(=O)n(Cc3ccc(C(=O)NC4CCN(Cc5ccccc5)CC4)cc3)c(=O)c2cc1OC,inhibition,at 10 µM unless noted,36.6% (active)
COc1cc2[nH]c(=O)n(CCC(=O)NC3CCN(Cc4ccccc4)CC3)c(=O)c2cc1OC,inhibition,at 10 µM unless noted,15.6% (inactive)
O=C(N/N=C\C1CC=CCC1)c1ccc(Br)o1 (stereo not drawn),inhibition,at 10 µM unless noted,11.4% (inactive)
CCCn1c(C2CCCN2c2nc(-c3ccc(OC)cc3)cs2)nc2ccccc21 (stereo not drawn),inhibition,at 10 µM unless noted,21.7% (inactive)
Oc1ccc2ccccc2c1N=Nc1nccs1,inhibition,at 10 µM unless noted,59.8% (active)
Oc1ccc(N=Nc2nccs2)c(O)c1,inhibition,at 10 µM unless noted,8.1% (inactive)
Oc1ccc(N=Cc2c(O)ccc3ccccc23)cc1,inhibition,at 10 µM unless noted,-1.8% (inactive)
O=C(NCCNc1ccc([N+](=O)[O-])cc1Cl)c1ccccc1F,inhibition,at 10 µM unless noted,29.5% (inactive)
Fc1ccccc1N=C1Nc2cccc3cccc1c23,inhibition,at 10 µM unless noted,-0.1% (inactive)
COc1ccccc1C1=Nc2cccc3cccc(c23)N1,inhibition,at 10 µM unless noted,9.5% (inactive)
c1ccc(C2=Nc3cccc4cccc(c34)N2)cc1,inhibition,at 10 µM unless noted,47.7% (active)
O=C(c1noc2c1CCCC2)N1CCc2ccccc2C1,inhibition,at 10 µM unless noted,3.2% (inactive)
COc1ccc(N2CCN(C(=O)c3ccccc3NC(=O)C3=C(C)OCCS3)CC2)cc1,inhibition,at 10 µM unless noted,13.7% (inactive)
COc1cc(-c2c(-c3ccc4c(c3)OCO4)noc2C)ccc1F,inhibition,at 10 µM unless noted,3.9% (inactive)
C=CCNC(=S)N1CCc2[nH]c3ccccc3c2C1,inhibition,at 10 µM unless noted,36.9% (active)
CCCC(=O)N1CCc2[nH]c3ccccc3c2C1,inhibition,at 10 µM unless noted,12.2% (inactive)
Fc1ccc(NC(=S)N2CCc3[nH]c4ccccc4c3C2)cc1,inhibition,at 10 µM unless noted,-2.7% (inactive)
Cc1ccnc(N2C(=O)c3ccc([N+](=O)[O-])cc3C2=O)c1,inhibition,at 10 µM unless noted,4.8% (inactive)
O=C(C1=C[C@H](c2ccc(C(F)(F)F)cc2)C[C@H](OCc2ccc(CO)cc2)O1)N1CCN(Cc2ccccc2)CC1,inhibition,at 10 µM unless noted,26.9% (active)
O=C(C1=C[C@H](C2CC2)C[C@H](OCc2ccc(CO)cc2)O1)N1CCN(Cc2ccccc2)CC1,inhibition,at 10 µM unless noted,-5.8% (inactive)
O=C(NCc1ccccc1)C1=C[C@@H](c2ccc(C(F)(F)F)cc2)C[C@@H](OCc2ccc(CO)cc2)O1,inhibition,at 10 µM unless noted,-7.3% (inactive)
